Molecules are shown by their SMILES. About 83,000 compounds went through this panel and 20% of them were active in at least one assay; those are over-represented in the sample as a whole.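 Cell lines were cultured in 96-well plates, exposed to a single compound concentration, and assessed for percent growth 48 hours later.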 A number with no mark means an inactive call. The source made the active and inactive calls. Rule for the calls: active = growth percent below 10; inactive = the rest.

What all share (assay): NCI-60 one-dose screen, 48 h (100 = growth as untreated, 0 = no growth, -100 = all killed)
The subject of one assay is NCI-H322M lung. As to conditions: 10 µM unless noted.
A further assay relates to COLO 205 colon. Particulars: 10 µM.
A further assay concerns K-562 leukemia. As to conditions: 10 µM unless noted.
The next assay has as its system HT29 colon. As to conditions: 10 µM unless noted.
The next assay has as its system U251 CNS. Particulars: 10 µM unless noted.
The test system of the next assay is PC-3 prostate. As to conditions: 10 µM unless noted.
For another assay, the system named is SK-MEL-5 melanoma. Particulars: 10 µM unless noted.
For another assay, the system named is EKVX NSCLC. Particulars: 10 µM unless noted.
The subject of another assay is CAKI-1 renal. As to conditions: 10 µM unless noted.
Another assay concerns CCRF-CEM leukemia. Particulars: 10 µM unless noted.
Another assay relates to SR leukemia. Particulars: 10 µM.
For the next assay, the system named is RPMI-8226 leukemia. As to conditions: 10 µM unless noted.
Another assay deals with OVCAR-5 ovarian. Particulars: 10 µM unless noted.
Another assay concerns IGROV1 ovarian. Particulars: 10 µM.
In the next assay the test system is OVCAR-3 ovarian. As to conditions: 10 µM unless noted.
The next assay deals with HS 578T breast. Particulars: 10 µM unless noted.
A further assay concerns NCI-H522 lung. As to conditions: 10 µM unless noted.
The next assay relates to HOP-92 NSCLC. As to conditions: 10 µM unless noted.

`[Br][Pb]([c]1ccccc1)([c]1ccccc1)[c]1ccccc1`: the growth was -100% (active) in the assay with NCI-H322M lung; -98.7% (active) with COLO 205 colon; -46.7% (active) with K-562 leukemia; -73.4% (active) in the assay on HT29 colon; -100% (active) in the assay with U251 CNS; -80.6% (active) in the assay with PC-3 prostate. Also, the growth was -100% (active) in the assay on SK-MEL-5 melanoma; -91.1% (active) in the assay on EKVX NSCLC; -100% (active) with CAKI-1 renal; -21.5% (active) with CCRF-CEM leukemia; -37.8% (active) in the assay with SR leukemia; -29.8% (active) with RPMI-8226 leukemia. Moreover, the growth in the assay on OVCAR-5 ovarian was -93.1% (active); with IGROV1 ovarian it was -50.9% (active); with OVCAR-3 ovarian, -99% (active); in the assay with HS 578T breast, -35.6% (active).

Turning to `COP(=S)(OC)Oc1ccc(SC)c(C)c1`, the growth with NCI-H322M lung is 108%; with NCI-H522 lung, 94.8%; with COLO 205 colon, 101%; in the assay with K-562 leukemia it was 99.6%; in the assay on HT29 colon, 103%; in the assay on U251 CNS, 100%. The growth is 85.9% with PC-3 prostate; 106% in the assay with EKVX NSCLC; 92.6% in the assay on CAKI-1 renal; 113% with CCRF-CEM leukemia; 93.2% in the assay with OVCAR-5 ovarian; 99.7% with IGROV1 ovarian. The growth in the assay on OVCAR-3 ovarian is 104%; in the assay with HS 578T breast it was 110%.

Turning to `CC12CCC3C(CC=C4CC(O)CCC43C)C1C/C(=C\N1CCOCC1)C2=O` (stereo not given), the growth with NCI-H322M lung is 113%; in the assay with HOP-92 NSCLC it was 91.3%; in the assay with COLO 205 colon it was 116%; in the assay with K-562 leukemia it was 108%; in the assay with U251 CNS, 100%; in the assay on PC-3 prostate, 96.4%. Further, the growth in the assay on EKVX NSCLC was 96.1%; with CCRF-CEM leukemia, 94.3%; in the assay on SR leukemia, 98.4%; in the assay with RPMI-8226 leukemia, 102%; with OVCAR-5 ovarian it was 98.1%; in the assay with OVCAR-3 ovarian, 116%. Moreover, the growth in the assay with HS 578T breast was 114%.

Take `CCOP(=O)(OCC)Oc1ccc(Sc2ccc(OP(=O)(OCC)OCC)cc2)cc1`: the growth in the assay with HOP-92 NSCLC is 79.7%; in the assay on NCI-H522 lung it was 91.2%; in the assay with COLO 205 colon, 110%; with K-562 leukemia, 102%; in the assay with HT29 colon, 108%; in the assay with PC-3 prostate it was 90.9%. Moreover, the growth with SK-MEL-5 melanoma was 100%; with CAKI-1 renal, 93.1%; in the assay with CCRF-CEM leukemia, 86.3%; in the assay with SR leukemia it was 94.2%; in the assay on RPMI-8226 leukemia, 90%; in the assay on OVCAR-5 ovarian, 105%. Further, the growth was 98% with IGROV1 ovarian and 111% with OVCAR-3 ovarian.

As for `COC(C)(C)CCC[C@H](C)C/C=C/C(C)=C/C(=O)OC(C)C`, the growth in the assay on NCI-H322M lung is 108%; in the assay with NCI-H522 lung it was 69.1%; in the assay on COLO 205 colon, 107%; in the assay with K-562 leukemia, 85.3%; in the assay with U251 CNS, 95.9%; with PC-3 prostate, 88.7%. Further, the growth in the assay on EKVX NSCLC is 78.1%; in the assay with CAKI-1 renal, 85.4%; with CCRF-CEM leukemia, 78%; in the assay on OVCAR-5 ovarian, 128%; in the assay with IGROV1 ovarian, 99.7%; with OVCAR-3 ovarian, 111%. In the assay on HS 578T breast, the growth is 119%.

Take `C/C(=N/OC(=O)N(C)C)c1cc(Cl)ccc1Cl`: the growth in the assay with HOP-92 NSCLC is 107%; in the assay with NCI-H522 lung, 83.5%; in the assay on COLO 205 colon it was 100%; with K-562 leukemia it was 104%; in the assay with HT29 colon it was 100%; in the assay on PC-3 prostate it was 106%. In addition, the growth was 100% with SK-MEL-5 melanoma; 98.9% with CAKI-1 renal; 91.7% in the assay on CCRF-CEM leukemia; 90.7% in the assay on SR leukemia; 97.9% in the assay on RPMI-8226 leukemia; 104% in the assay on OVCAR-5 ovarian. Also, the growth in the assay on IGROV1 ovarian is 104%; in the assay with OVCAR-3 ovarian, 105%; in the assay with HS 578T breast it was 105%.

Take `CNC(=O)Oc1ccccc1-c1ccccc1`: the growth in the assay with HOP-92 NSCLC is 101%; with NCI-H522 lung it was 85.9%; in the assay with COLO 205 colon, 113%; in the assay with K-562 leukemia, 99.6%; in the assay with PC-3 prostate, 97.8%; in the assay with SK-MEL-5 melanoma it was 107%. The growth was 94.1% with CCRF-CEM leukemia; 99% in the assay on SR leukemia; 111% in the assay on OVCAR-5 ovarian; 105% in the assay with OVCAR-3 ovarian; 107% with HS 578T breast.

As for `O=C(O)CNC(=O)c1ccccc1`, the growth is 92.4% with HOP-92 NSCLC; 104% with COLO 205 colon; 114% in the assay on HT29 colon; 102% in the assay on PC-3 prostate; 98.9% with SK-MEL-5 melanoma; 83.2% in the assay on CAKI-1 renal. Also, the growth is 92.2% with RPMI-8226 leukemia; 98.6% with OVCAR-5 ovarian; 105% with IGROV1 ovarian; 105% in the assay with OVCAR-3 ovarian; 108% in the assay with HS 578T breast.

Consider `N#[N+]c1cnc([O-])[nH]c1=O`, for which the growth with NCI-H322M lung is 98.9%; in the assay on NCI-H522 lung, 14.4%; in the assay on COLO 205 colon, 94.2%; in the assay with K-562 leukemia, 76%; in the assay on HT29 colon, 105%; in the assay on U251 CNS, 98.3%. Further, the growth in the assay on PC-3 prostate is 92.7%; in the assay with SK-MEL-5 melanoma, 97%; with EKVX NSCLC it was 114%; in the assay on CAKI-1 renal, 94.3%; with CCRF-CEM leukemia, 69.9%; in the assay with SR leukemia it was 64.8%. Moreover, the growth is 60.2% with RPMI-8226 leukemia, 83.9% in the assay on OVCAR-5 ovarian and 83.5% in the assay with HS 578T breast.

Take `CCCCCN(CCCCC)CC(O)c1ccc(C)c(Cl)c1` (stereo not given): the growth in the assay with NCI-H322M lung is 102%; in the assay on NCI-H522 lung it was 83.5%; in the assay on COLO 205 colon, 91.3%; in the assay on K-562 leukemia it was 92.5%; in the assay on HT29 colon, 79%; with U251 CNS, 92.4%. Also, the growth was 103% in the assay on SK-MEL-5 melanoma; 95.2% with EKVX NSCLC; 98.2% in the assay on CAKI-1 renal; 99% in the assay with CCRF-CEM leukemia; 92.4% in the assay on SR leukemia; 83.8% in the assay with OVCAR-5 ovarian. Further, in the assay with IGROV1 ovarian, the growth was 92.2%.

Values taken from PubChem BioAssay (NCI).
